Assay [1] can be described thus: qHTS profiling of the MIPE4 collection as inhibitors of Plasmodium falciparum (DD2) proliferation (AID 743345). Conditions: P. falciparum Dd2 in erythrocytes, SYBR Green DNA, 72 h; at 28.5 µM (top of the series) unless noted. The essentials:
(§1)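 Erythrocytes infected with P. falciparum (0.3% parasitemia, 2.5% hematocrit) incubated with compounds 72 h at 37 C, 5% CO2. Lysis with saponin/Triton buffer containing SYBR Green I, overnight at room temperature in the dark; DNA fluorescence (485/535 nm) normalised to 0.29 uM artemisinin and DMSO.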

Assay [2] in a line: qHTS profiling of the MIPE4 collection as inhibitors of Plasmodium falciparum (DD2) proliferation (Rep 2) (AID 743346). Conditions: P. falciparum Dd2 in erythrocytes, SYBR Green DNA, 72 h; at 28.5 µM (top of the series) unless noted. The essentials: as §1
Assay [3] can be described thus: qHTS profiling of the MIPE4 collection as inhibitors of Plasmodium falciparum (HB3) proliferation (AID 743347).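 Also: plate controls were DMSO vehicle wells for no effect and artemisinin wells for full effect.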 The conditions noted are these: P. falciparum HB3 in erythrocytes, SYBR Green DNA, 72 h; at 28.5 µM (top of the series) unless noted. The essentials:
as §1

Positions of bridges follow the written chain, without caps; N, C: chain ends. Non-standard residues stand in square brackets, D forms with d. Residues, ends and D or L forms follow the SMILES beside them. ξ: configuration not given here. *: point of attachment. Octanoyl(6-Me) = CCC(C)CCCCC(=O)*; ξThr(3R) = C[C@@H](O)C(N)C(=O)O; dDab = NCC[C@@H](N)C(=O)O; Dab = NCC[C@H](N)C(=O)O; Cbz = O=C(OCc1ccccc1)*

For the compound `CCOc1cc2ncc(C#N)c(Nc3ccc(OCc4ccccn4)c(Cl)c3)c2cc1NC(=O)C=CCN(C)C`, the parasite growth remaining, % of DMSO control (lower = more inhibition) in assay [1] turned out to be 7.24%. In addition, in assay [2], the parasite growth, % of control (lower = inhibition) is 12.3%. In assay [3], this compound came in with a growth, % of control of 2.73%.

Turning to `O=C1NC(=O)C(=Cc2ccc3nccc(-c4ccncc4)c3c2)S1`, in assay [1], the parasite growth remaining, % of DMSO control (lower = more inhibition) is 7.95%. Also, the parasite growth, % of control (lower = inhibition) in assay [2] turned out to be 7.98%. In assay [3], this compound displayed a growth, % of control of 3.52%.

For `CC(C)C[C@@H](C=O)NC(=O)[C@H](CC(C)C)NC(=O)[C@H](CC(C)C)NC(=O)OCc1ccccc1` (Cbz-Leu-Leu-Leu-aldehyde), the parasite growth remaining, % of DMSO control (lower = more inhibition) in assay [1] came out at 6.51%. Besides, the growth, % of control in assay [3] worked out at 6.33%.

As to `CN1CCc2c(c3ccccc3n2Cc2ccc(C(=O)NO)cc2)C1`, in assay [1], the parasite growth remaining, % of DMSO control (lower = more inhibition) amounted to 12.1%. The parasite growth, % of control (lower = inhibition) in assay [2] is 15.2%. For the same compound, the growth, % of control in assay [3] was determined as 5.01%.

With `O=C(Nc1cc2cc[nH]c2cn1)c1ccccc1`, in assay [1], the parasite growth remaining, % of DMSO control (lower = more inhibition) is 88%. In addition, the parasite growth, % of control (lower = inhibition) in assay [2] stood at 39.2%.

In the case of `CC(C)(C)[N+]([O-])=Cc1ccc(S(=O)(=O)O)cc1S(=O)(=O)O`, the parasite growth remaining, % of DMSO control (lower = more inhibition) in assay [1] is 92.1%. The parasite growth, % of control (lower = inhibition) in assay [2] was found to be 85.8%. The same compound displayed a growth, % of control in assay [3] of 63%.

Regarding `CN(N=O)C(=O)N[C@H]1C(O)OC(CO)[C@@H](O)[C@H]1O` (some centres not stated), in assay [1], the parasite growth remaining, % of DMSO control (lower = more inhibition) was determined as 93.8%. For the same compound, in assay [2], the parasite growth, % of control (lower = inhibition) came to 114%. Besides, the growth, % of control in assay [3] turned out to be 68.3%.

With `FC(F)c1nc2ccccc2n1-c1nc(N2CCOCC2)nc(N2CCOCC2)n1`, the parasite growth remaining, % of DMSO control (lower = more inhibition) in assay [1] was 7.94%. For the same compound, the parasite growth, % of control (lower = inhibition) in assay [2] was determined as 8.19%. The same compound yielded a growth, % of control in assay [3] of 3.1%.

Consider `C=C1C(=CC=C2CCC[C@]3(C)[C@@H]([C@H](C)CCCC(C)(C)O)CC[C@@H]23)C[C@@H](O)C[C@@H]1O`, for which, in assay [1], the parasite growth remaining, % of DMSO control (lower = more inhibition) was determined as 95.2%. Besides, the parasite growth, % of control (lower = inhibition) in assay [2] was 22.4%. The growth, % of control in assay [3] was 9.14%.

For the compound `CCC(C)CCCCC(=O)N[C@@H](CCN)C(=O)NC(C(=O)N[C@H](CCN)C(=O)N[C@@H]1CCNC(=O)C([C@@H](C)O)NC(=O)[C@@H](CCN)NC(=O)[C@@H](CCN)NC(=O)[C@@H](CC(C)C)NC(=O)[C@H](Cc2ccccc2)NC(=O)[C@H](CCN)NC1=O)[C@@H](C)O` (stereo partly drawn) ({Octanoyl(6-Me)}-[Dab][ξThr(3R)][dDab][dDab][Dab]F[dL][dDab][dDab][ξThr(3R)]; lactam 4-C), in assay [1], the parasite growth remaining, % of DMSO control (lower = more inhibition) stood at 124%. Moreover, in assay [2], the parasite growth, % of control (lower = inhibition) was found to be 83.7%. Further, the growth, % of control in assay [3] was determined as 96.2%.

As to `CN(C)CC[C@H](c1ccc(Cl)cc1)c1ccccn1`, in assay [1], the parasite growth remaining, % of DMSO control (lower = more inhibition) was 57%. Besides, the parasite growth, % of control (lower = inhibition) in assay [2] was 36.2%.

Regarding `CC(=O)OCC(=O)[C@@]12N=C(C)O[C@H]1C[C@H]1[C@@H]3CCC4=CC(=O)C=C[C@]4(C)[C@@H]3[C@@H](O)C[C@@]12C`, in assay [1], the parasite growth remaining, % of DMSO control (lower = more inhibition) was determined as 90%. In addition, the parasite growth, % of control (lower = inhibition) in assay [2] amounted to 68.3%.

Take `CC1(C)[C@H](O[C@H]2O[C@H](C(=O)O)[C@@H](O)[C@H](O)[C@H]2O[C@@H]2O[C@H](C(=O)O)[C@@H](O)[C@H](O)[C@H]2O)CC[C@@]2(C)[C@H]1CC[C@]1(C)[C@H]2C(=O)C=C2[C@H]3C[C@@](C)(C(=O)O)CC[C@]3(C)CC[C@]21C`: the parasite growth remaining, % of DMSO control (lower = more inhibition) in assay [1] was 97.4%. In addition, the parasite growth, % of control (lower = inhibition) in assay [2] was 85.7%. The same compound displayed a growth, % of control in assay [3] of 109%.

For the compound `COc1ccc(S(=O)(=O)Nc2cc(-c3c(O)ccc4ccccc34)c(O)c3ccccc23)cc1`, in assay [1], the parasite growth remaining, % of DMSO control (lower = more inhibition) was determined as 94.7%. Besides, the parasite growth, % of control (lower = inhibition) in assay [2] amounted to 23.7%. Further, the growth, % of control in assay [3] stood at 49.9%.

As for `COc1cc(CCc2cc(NC(=O)c3ccc(N4C[C@@H](C)N[C@@H](C)C4)cc3)n[nH]2)cc(OC)c1`, the parasite growth remaining, % of DMSO control (lower = more inhibition) in assay [1] is 66.7%. In assay [3], this compound showed a growth, % of control of 10.3%.

In the case of `C#Cc1cccc(Nc2ncnc3cc(OCCOC)c(OCCO)cc23)c1`, in assay [2], the parasite growth, % of control (lower = inhibition) is 18.2%. Further, in assay [3], the growth, % of control came out at 4.56%.

As to `O=C(NNC(=O)c1ccc(CNS(=O)(=O)c2ccc(F)c(Cl)c2)cc1)c1ccccc1`, the parasite growth remaining, % of DMSO control (lower = more inhibition) in assay [1] came out at 87.9%. Further, the parasite growth, % of control (lower = inhibition) in assay [2] was found to be 100%. In assay [3], this compound registered a growth, % of control of 588%.

As for `Cc1nc(NC(=O)N2CCC[C@@H]2C(N)=O)sc1-c1ccnc(C(C)(C)C(F)(F)F)c1`, the parasite growth remaining, % of DMSO control (lower = more inhibition) in assay [1] worked out at 36.1%. Besides, in assay [2], the parasite growth, % of control (lower = inhibition) was 24%. In addition, in assay [3], the growth, % of control came to 5.19%.

Take `CC(C)NC[C@@H](C(=O)N1CCN(c2ncnc3c2[C@H](C)C[C@H]3O)CC1)c1ccc(Cl)cc1`: the parasite growth remaining, % of DMSO control (lower = more inhibition) in assay [1] was 64.9%. The parasite growth, % of control (lower = inhibition) in assay [2] is 5.81%. This compound also showed a growth, % of control in assay [3] of 2.94%.

As for `C[C@H](NCc1ccc2c(c1)nc(NC(=O)c1ccc(-c3cn[nH]c3)s1)n2CCc1ccccc1)C(C)(C)C`, in assay [1], the parasite growth remaining, % of DMSO control (lower = more inhibition) worked out at 4.87%. Moreover, in assay [2], the parasite growth, % of control (lower = inhibition) is 13.1%. Further, in assay [3], the growth, % of control is 10.1%.

In the case of `C[C@@H](Oc1ccc2[nH]nc(C=Cc3cnn(CCO)c3)c2c1)c1c(Cl)cncc1Cl`, the parasite growth remaining, % of DMSO control (lower = more inhibition) in assay [1] is 8.67%. Further, in assay [2], the parasite growth, % of control (lower = inhibition) is 16.4%. The compound also gave a growth, % of control in assay [3] of 5.78%.

Source of the values: PubChem BioAssay (NCATS).
